Bioassay records: PubChem, National Center for Advancing Translational Sciences (NCATS)
Sampled rows, rich in hits. Any-hit rate of the full collection: about 2.3%.
Tau FP inhib = tau fibrillization inhibition (FP); P10636; K18 P301L tau heparin fibrillization, Alexa594 FP, 6 h; Potency, µM (top dose mostly 57.7 µM), inactives show at the top dose activity, negative = inhibition, most hits filed as inhibitors; hit rate 0.39% among 280,000; AID 1468; also: potency is read from the fitted curve at half-maximal effect; nearly all actives have a fitted effect of over 55% in size
Target sequence (P10636 561-689 P618L limits assumed): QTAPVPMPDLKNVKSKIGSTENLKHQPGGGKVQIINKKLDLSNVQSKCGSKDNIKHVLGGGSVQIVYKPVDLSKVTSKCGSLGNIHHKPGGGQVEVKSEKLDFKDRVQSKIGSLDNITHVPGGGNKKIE
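Read-out: fluorescence polarization of Alexa 594-labeled tau (0.24 uM), 555 nm excitation, 632 nm emission. Mixtures held 15 uM unlabeled K18 P301L, compound and 20 uM heparin, pH 7 acetate buffer, incubated 6 hr at 37 C.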
USP1-UAF1 inh = USP1/UAF1 (human) deubiquitinase inhibition; AID 743255; Potency, µM (top dose mostly 57.1 µM), for the others: top-dose activity change, negative = inhibition, hits mostly inhibitors; hit rate 0.23% among 390,000; recombinant USP1/UAF1, Ub-Rhodamine cleavage fluorescence; also: potency is read from the fitted curve at half-maximal effect; nearly all actives have a fitted effect of over 60% in size
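Step one: compound is pinned into 1nM USP1/UAF1 in HEPES pH 7.8 buffer with TCEP. Step two: 15 min room-temperature incubation. Step three: Ub-Rho (150nM final) starts cleavage, tracked by fluorescence over six one-minute reads.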
FBPA coupling cs = coupling enzyme interference in Giardia aldolase counter-screen; coupling enzyme system counterscreen, AmpLite Red fluorescence; hit rate 0.67% among 290,000; AID 2472; activity change, negative = inhibition, % at 58.2 µM, hits read low; in the data active = activity change below about -30%
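Compounds tested against the coupling enzymes alone at 57.5 uM final; readout was AmpLite Red fluorescence (525/598 nm) after 20 min at RT.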
Tau fluor counter = counter-screen for tau fibril formation inhibitors | AID 1463 | Potency, µM (highest dose often 57.7 µM), inactives show at the top dose activity change, negative = decrease | tau K18 P301L Alexa594 fluorescence, heparin fibrillization | hit rate 0.93% among 280,000; also: potency is read from the fitted curve at half-maximal effect; nearly all actives have a fitted effect of over 55% in size
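Human K18 P301L tau (15 uM unlabeled plus 0.24 uM Alexa 594-labeled, final) in 100 mM sodium acetate pH 7 was mixed with compound and 20 uM heparin and incubated 6 hr at 37 C.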
Tau fibril ThT = inhibitors of human tau fibril formation, thioflavin T binding. P10636. recombinant tau K18 P301L, heparin-induced fibrillization, ThT fluorescence. Potency, µM (titrated, usually from 57.4 µM), without a hit: at the top dose activity, negative = inhibition, actives largely listed as inhibitors. hit rate 2.1% among 270,000; also: potency is read from the fitted curve at half-maximal effect; nearly all actives have a fitted effect of over 55% in size
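Fibril formation assay: tau K18 P301L at 15 uM with trace Alexa 594 label, heparin inducer 20 uM, pH 7 sodium acetate buffer, 37 C for 6 hr; endpoint ThT signal.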
Numbers without * were called inactive; ! = repeats disagree; [ ] = remark or other dose. Unless noted, calls follow the shape of the dose curve; as a rule, active = well fitted curve in the direction sought with a large enough effect; inconclusive = small, poorly fitted or top-dose-only effect, or another doubt; inactive = no such curve, though single readings can be large; an effect the other way counts as inactive or inconclusive. % is scaled to controls: 0 for no effect and ±100 for the full control effect.

`O=c1[nH]c(O)c(N=Nc2cc([N+](=O)[O-])ccc2O)c(=O)[nH]1` gave Tau FP inhib -5%, USP1-UAF1 inh inconclusive, FBPA coupling cs -2, Tau fluor counter -17% and Tau fibril ThT 14µM*.
`Nc1ccc2ccccc2c1` gave USP1-UAF1 inh -5%.
For O=C(CNC(=O)c1ccccc1)NCC(=O)OCC(=O)c1ccc([N+](=O)[O-])cc1 the results were Tau FP inhib inconclusive, USP1-UAF1 inh -3%, FBPA coupling cs 0, Tau fluor counter -17% and Tau fibril ThT inconclusive.
O=C(NC1CCCCC1)c1cn(CCN2CCOCC2)c2cc(Cl)ccc2c1=O was read as FBPA coupling cs 1.
Screening Cc1ccc(NC(=O)Nc2ccc3nc(N4CCN(C)CC4)cc(C)c3c2)cc1F returned Tau FP inhib inconclusive, USP1-UAF1 inh -5%, Tau fluor counter 7.1µM*[quencher] and Tau fibril ThT 14µM*.
`O=c1oc(Cl)c(Cl)c2ccccc12` gave Tau FP inhib inconclusive, USP1-UAF1 inh -19%, Tau fluor counter -19% and Tau fibril ThT 11µM*.
O=C1C=CC(=O)C(Cl)=C1 was read as Tau FP inhib 16µM*, FBPA coupling cs -22, Tau fluor counter inconclusive and Tau fibril ThT 11µM*.
For COc1ccc(N2C(=O)C(Cl)=C(N3CCN(Cc4ccccc4)CC3)C2=O)cc1 the results were Tau FP inhib 28µM*, USP1-UAF1 inh -14%, FBPA coupling cs -3, Tau fluor counter -30% and Tau fibril ThT 25µM*.
Screening CCOc1ccc(N2C(=O)/C(=C/c3ccc(C)o3)C(=O)NC2=S)cc1 returned USP1-UAF1 inh inconclusive and FBPA coupling cs 7.
CCOCCCNC(=O)c1c[nH]c2ccc(S(=O)(=O)N(C)c3ccc(Cl)cc3F)cc2c1=O was read as Tau FP inhib inconclusive, USP1-UAF1 inh -9%, Tau fluor counter inconclusive and Tau fibril ThT 3%.
`CC1COC2=C1C(=O)C(=O)c1c2ccc2c1CCCC2(C)C` (centres undefined) gave Tau FP inhib inconclusive, FBPA coupling cs -36*, Tau fluor counter inconclusive and Tau fibril ThT 13µM*.
`O=c1[nH]c(O)c(N=Nc2ccc(SC(F)F)cc2)c(=O)[nH]1` gave Tau FP inhib 2%, USP1-UAF1 inh -9%, FBPA coupling cs 1, Tau fluor counter -13% and Tau fibril ThT inconclusive.
Screening CCC1CN2CCC1CC2C(Oc1cc2ccccc2c2ccccc12)c1ccnc2ccc(O)cc12 (centres undefined) returned Tau FP inhib -7%[11.6 µM], FBPA coupling cs -29, Tau fluor counter -6%[11.6 µM] and Tau fibril ThT inconclusive.
Screening CCN(CC)c1ccc(N=Cc2c(O)n(Cc3ccco3)c(=O)[nH]c2=O)cc1 returned Tau FP inhib 3%, USP1-UAF1 inh inconclusive, FBPA coupling cs -1, Tau fluor counter -18% and Tau fibril ThT inconclusive.
Screening COc1ccc(CCNCc2ccc3c(c2)n(C)c(=O)n3C)cc1 returned Tau FP inhib -8%, USP1-UAF1 inh 13%, Tau fluor counter -7% and Tau fibril ThT -7%.
CC[C@H](C)/C=C(C)/C=C/C1=CC2=C(Cl)C(=O)[C@@](C)(OC(C)=O)C(=O)C2=CO1 was read as USP1-UAF1 inh 32µM*.
CN1/C(=C\C=C\C2=[N+](C)c3ccc4ccccc4c3C2(C)C)C(C)(C)c2ccccc21 was read as Tau FP inhib inconclusive, Tau fluor counter 0.32µM*[fluorescent] and Tau fibril ThT 1.4µM*.
For Cc1ccccc1-n1c(/C=C/c2c(C)[nH]c3ccccc23)nc2ccccc2c1=O the results were Tau FP inhib inconclusive, USP1-UAF1 inh -49%, Tau fluor counter 4µM*[quencher] and Tau fibril ThT inconclusive.
`N#C/C(=C\c1ccc(O)c(O)c1)C(=O)NCCCNC(=O)/C(C#N)=C/c1ccc(O)c(O)c1` gave Tau FP inhib 8%, Tau fluor counter inconclusive and Tau fibril ThT 10µM*.
For COc1ccc(N/N=C/c2c(O)n(-c3ccc(C)c(C)c3)c(=O)[nH]c2=O)cc1 the results were Tau FP inhib inconclusive, USP1-UAF1 inh 3%, FBPA coupling cs 1, Tau fluor counter -25% and Tau fibril ThT 18µM*.
For COc1ccc(C(=O)NCCn2cc(SCc3ccc(C(F)(F)F)cc3)c3ccccc32)cc1OC the results were Tau FP inhib -13%, USP1-UAF1 inh -10%, Tau fluor counter inconclusive and Tau fibril ThT inconclusive.
`COc1ccc(Cc2nccc3cc(OC)c(OC)cc23)cc1OC` gave Tau FP inhib -7%, USP1-UAF1 inh inconclusive, FBPA coupling cs -32*!, Tau fluor counter -12% and Tau fibril ThT inconclusive.
O=C1NC(=S)N(c2ccc(F)cc2)C(=O)/C1=C\c1ccoc1 was read as Tau FP inhib inconclusive, USP1-UAF1 inh 28µM*, FBPA coupling cs -7, Tau fluor counter -21% and Tau fibril ThT 18µM*.
`CCc1ccc(-c2nc(CN3CCCC(C(=O)NCc4ccc(C)cc4)C3)c(C)o2)cc1` (centres undefined) gave Tau FP inhib -3%, USP1-UAF1 inh -22%, Tau fluor counter -9% and Tau fibril ThT inconclusive.
`CCCOc1ccc(N2C(=O)CC(N3CC=C(c4ccccc4)CC3)C2=O)cc1` (centres undefined) gave Tau FP inhib inconclusive, USP1-UAF1 inh -23%, FBPA coupling cs 1, Tau fluor counter -20% and Tau fibril ThT 32µM*.
For O=C1Nc2ccc(Br)cc2C(c2ccc(Cl)cc2)=NC1O (centres undefined) the results were USP1-UAF1 inh -23% and FBPA coupling cs -34*.
Screening Cc1ccccc1-n1c(O)c(/C=N/Nc2nc3c(c(=O)n(C)c(=O)n3C)n2C)c(=O)[nH]c1=S returned Tau FP inhib inconclusive, USP1-UAF1 inh -26%, FBPA coupling cs -7, Tau fluor counter -14% and Tau fibril ThT inconclusive.
Screening Cc1cc(C=C2C(=O)NC(=S)NC2=O)c(C)n1C1CCCC1 returned Tau FP inhib -13%, USP1-UAF1 inh -19%, FBPA coupling cs 3, Tau fluor counter -22% and Tau fibril ThT 16µM*.
`CCc1ccc(C(=O)NN(C(=O)c2cc(C)cc(C)c2)C(C)(C)C)cc1` gave Tau FP inhib 2%, FBPA coupling cs 0, Tau fluor counter -11% and Tau fibril ThT -2%.
For CCOC(=O)c1cccc(NC(=O)NCc2ccc3c(c2)CCN3C(=O)c2ccccc2)c1 the results were Tau FP inhib inconclusive, USP1-UAF1 inh -22%, Tau fluor counter inconclusive and Tau fibril ThT -13%.
C[C@@H]1C(=O)O[C@H]2C[C@@]34[C@H]5C[C@@H](C(C)(C)C)[C@]36[C@@H](OC(=O)[C@@H]6O)O[C@@]4(C(=O)O5)[C@]21O was read as USP1-UAF1 inh -7% and FBPA coupling cs 5.
